SMILES strings stand for the structures. Out of some 420,000 compounds screened, about 64,000 (15%) were called active. About 27% were inconclusive and are not listed. The call rests on the fitted dose curve; in most records, active means well fitted inhibition curve with a large enough effect; inconclusive means small, poorly fitted or top-dose-only effect; inactive means flat fitted curve, though single readings scatter. The list is a sample of the results.
On the % scale 0 is the no-effect control and ±100 the full control effect; potency means the concentration at half of the fitted maximal effect.

The experiment is described as follows: qHTS for Inhibitors of human tyrosyl-DNA phosphodiesterase 1 (TDP1): qHTS in cells in absence of CPT. Further: nearly all actives have a fitted effect of over 55% in size. Conditions: DT40 Tdp1-/- hTDP1 cells, no CPT, ATP luminescence, 48 h; activity change, negative = growth inhibition: at 46.2 µM (top of the series). The procedure, abridged: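 A cellular qHTS used chicken DT40 cells lacking endogenous Tdp1 but carrying stably transfected human TDP1. Compounds were applied without camptothecin, and cell growth kinetics were judged by ATP-dependent luminescence after ≥48 hr.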
A general note: qHTS replaces the single test concentration by a dilution series.
For `C=CC(COCc1ccccc1)N(CC(=O)OC)S(=O)(=O)c1cc(Br)ccc1OC` (stereo not given), the Potency is 25.9 µM (active).

As for `COc1cc(/C=C/C(=O)OCC(=O)NCCCc2ccccc2)ccc1O`, the “activity change, negative = growth inhibition” value is -15.4% (inactive).

On to `Cc1cccc(C(=O)NCC(=O)OCC(=O)N(C)CC(=O)Nc2ccccc2Cl)c1`, for which the “activity change, negative = growth inhibition” value is -9.68% (inactive).

For `CCCCCCCN=C(C)c1ccccc1O`, the “activity change, negative = growth inhibition” value was -1.56% (inactive).

`CCOCCOC(=O)C1=C(C)N(C)C(=O)NC1c1ccccc1F` (stereo not given): the “activity change, negative = growth inhibition” value was -14.8% (inactive).

As to `O=S(=O)(/C=C/c1ccccc1)N1CCNCC1`, the “activity change, negative = growth inhibition” value is -15.3% (inactive).

For the molecule `C[C@@H]1CN([C@@H](C)CO)S(=O)(=O)c2ccc(C#Cc3cccc(F)c3)cc2O[C@H]1CN(C)S(=O)(=O)c1cn(C)cn1`, the Potency is 23.1 µM (active).

For `Cc1cc(Br)cn2c(Cc3ccccc3C(F)(F)F)c(-c3ccc(Cl)cc3)nc12`, the “activity change, negative = growth inhibition” value was -22.3% (inactive).

On to `O=C(COC(=O)CCOc1ccccc1)Nc1cc(S(=O)(=O)N2CCCCC2)ccc1Cl`, for which the “activity change, negative = growth inhibition” value is -8.88% (inactive).

For `CC(C)NC(=O)NC(=O)CSc1nnc(-c2ccccc2F)n1N`, the “activity change, negative = growth inhibition” value was 14.1% (inactive).

For the molecule `O=C(CCNS(=O)(=O)c1ccccc1)NCCCc1ccccc1`, the “activity change, negative = growth inhibition” value is 15.1% (inactive).

Regarding `COCC(=O)N1CCC2(CCCN(c3ccccc3)C2)CC1`, the “activity change, negative = growth inhibition” value is -15.7% (inactive).

Turning to `N/C(=N\OS(=O)(=O)c1cccc([N+](=O)[O-])c1)c1ccncc1`, the “activity change, negative = growth inhibition” value is -5.45% (inactive).

Turning to `Cc1ccc(-c2nnc(Nc3cccc(Br)c3)c3ccccc23)cc1S(=O)(=O)NCC1CCCO1` (stereo not given), the Potency was 11.6 µM (active).

For the molecule `Nc1nnc(SCC(=O)NC2CCCc3ccccc32)s1` (stereo not given), the “activity change, negative = growth inhibition” value was 15.3% (inactive).

For `Cc1nnc(SC(C(=O)c2ccccc2)c2ccccc2)[nH]c1=O` (stereo not given), the “activity change, negative = growth inhibition” value was -3.13% (inactive).

On to `O=C(Cn1c(=O)sc2ccccc21)Nc1ccc2c(c1)OCCO2`, for which the “activity change, negative = growth inhibition” value was -13.3% (inactive).

For `COC(=O)c1sccc1NS(=O)(=O)c1ccc(F)cc1F`, the “activity change, negative = growth inhibition” value is -15.1% (inactive).

On to `CCOc1cc2c(Cl)ncnc2c(OCC)c1OCC`, for which the “activity change, negative = growth inhibition” value was -0.504% (inactive).

Consider `CCC/C(O)=C1\C(=O)CC(C)(C)CC1=Nc1ccccc1OC`, for which the Potency is 14.6 µM (active).

For `COc1cc2c(C(=O)N(C)c3cc(Cl)ccc3OC)cn(C)c(=O)c2cc1OC`, the “activity change, negative = growth inhibition” value was -28.8% (inactive).

Consider `COc1ccc(C(C(O)C(=O)c2c[nH]c3ccccc23)N2CCN(c3ccccc3)CC2)cc1` (stereo not given), for which the Potency is 25.9 µM (active).

Regarding `Cc1ccc(-c2noc(CCC(N)=O)n2)cc1`, the “activity change, negative = growth inhibition” value is -15.8% (inactive).

For `COC(=O)c1ccc(NC(=O)CSc2nc(N)c(NC(=O)c3ccc(Br)o3)c(=O)[nH]2)cc1`, the “activity change, negative = growth inhibition” value is 3.08% (inactive).

`Cc1ccccc1Nc1nc(N)nc(CSc2nnc3ccccn23)n1`: the “activity change, negative = growth inhibition” value is 2.48% (inactive).

Regarding `CCc1nnc(SCc2cccc(F)c2)nc1CC`, the “activity change, negative = growth inhibition” value was -0.858% (inactive).

As to `O=C(C1CCCO1)N1CCC(c2nc3ccccc3[nH]2)CC1` (stereo not given), the “activity change, negative = growth inhibition” value was -4.09% (inactive).

With `COc1cc2c(cc1/C=C1/NC(=O)N(c3ccccc3)C1=O)OCO2`, the “activity change, negative = growth inhibition” value was -17.6% (inactive).

For `O=S1(=O)CCN(C2CCCCCCCCCCC2)CC1`, the Potency was 20.6 µM (active).

As to `CCCCC(=O)NC(c1ccc(OC)c(OC)c1)c1ccc2cccnc2c1O` (stereo not given), the Potency was 3.26 µM (active).

Turning to `Cc1cc(C)c(S(=O)(=O)N2CCC(C(=O)OCc3c(C)noc3C)CC2)c(C)c1`, the “activity change, negative = growth inhibition” value was 2.1% (inactive).

In the case of `COc1cccc(CNC(=O)C2CCC(CNS(=O)(=O)c3cccs3)CC2)c1` (stereo not given), the “activity change, negative = growth inhibition” value is -28% (inactive).

Regarding `S=C(Nc1ccc(Br)cc1)NC1CCN(Cc2ccccc2)CC1`, the Potency was 23.1 µM (active).

With `COc1ccc2c(c1OC)C(=O)OC2Nc1nc(-c2ccccc2)cs1` (stereo not given), the Potency was 1.84 µM (active).

As to `O=CN1CCN(C(=O)c2ccc(Br)o2)CC1`, the “activity change, negative = growth inhibition” value was 7.18% (inactive).

In the case of `O=C(CSc1nnc(Nc2ccccc2)s1)Nc1cccnc1Cl`, the “activity change, negative = growth inhibition” value was 6.65% (inactive).

`Cc1ccc(NC(=O)CCCNC(=O)c2ccc(Cl)cc2)cc1S(=O)(=O)N1CCOCC1`: the “activity change, negative = growth inhibition” value is -18.1% (inactive).

Consider `O=C(NNC(=O)c1csc(-c2cccnc2)n1)Nc1ccc(Cl)cc1`, for which the “activity change, negative = growth inhibition” value was -26.1% (inactive).

Consider `COC(=O)c1ccc(NC(=O)c2cccc3c2C(=O)N(C2CCCCC2)C3)cc1`, for which the “activity change, negative = growth inhibition” value was -3.73% (inactive).

Regarding `COc1cc(CN2CCCC(C(=O)c3ccc(SC)cc3)C2)cc(Cl)c1O` (stereo not given), the Potency was 14.6 µM (active).

As for `OC(c1ccccc1)c1nccn1Cc1ccccc1` (stereo not given), the “activity change, negative = growth inhibition” value was 2.98% (inactive).

Take `COc1ccc(N2CCN(C(=O)CNS(=O)(=O)c3ccc(C)c(C)c3)CC2)cc1`: the “activity change, negative = growth inhibition” value was -16.1% (inactive).

On to `COc1ccc(N2C(=O)C3CCCN3C2c2cccc(OC)c2)cc1` (stereo not given), for which the “activity change, negative = growth inhibition” value is 7.35% (inactive).

Turning to `COC(=O)C1NN=C(C(=O)c2ccc(Br)cc2)C1c1cccc(Br)c1` (stereo not given), the “activity change, negative = growth inhibition” value was -18.6% (inactive).

Consider `CSc1nc(C)nc2c1c(=O)n(C)c(=O)n2C`, for which the “activity change, negative = growth inhibition” value was -4.7% (inactive).

As for `Cc1ccc(S(=O)(=O)N(CC(=O)Nc2cccc([N+](=O)[O-])c2)Cc2ccc(Cl)cc2)cc1`, the Potency is 25.9 µM (active).

For the molecule `COc1cccc(CN2C(=O)CCC2(C)C(=O)NC2CCCCCC2)c1` (stereo not given), the “activity change, negative = growth inhibition” value is -15.5% (inactive).

As for `CC(=O)N1C[C@@H](CO)[C@@H](N(C)C(=O)c2ccco2)C[C@H]1c1ccccc1`, the “activity change, negative = growth inhibition” value is -1.14% (inactive).

Turning to `COc1ccc(NC(=O)CCCc2nnc3n(CCC(C)C)c(=O)c4sccc4n23)c(OC)c1`, the “activity change, negative = growth inhibition” value is -34.1% (inactive).

In the case of `CCc1ccc2ncc3c(-c4ccc(C)cc4)nn(CC(=O)NCc4ccccc4)c3c2c1`, the “activity change, negative = growth inhibition” value was -13.3% (inactive).

In the case of `COCCn1c(=O)c(-c2cccs2)nc2cnc(N3CCN(C)CC3)nc21`, the “activity change, negative = growth inhibition” value is -22.9% (inactive).

Consider `CCN1CC(CN(C)Cc2nc(-c3ccc(Cl)cc3)no2)CC1=O` (stereo not given), for which the Potency was 16.4 µM (active).

In the case of `Cc1ccc(S(=O)(=O)N[C@H](CO)C(C)C)cc1`, the “activity change, negative = growth inhibition” value was -8.67% (inactive).

As to `Cc1ccc(C(=O)Nc2cc3c(cc2N2CCCC2)n(C)c(=O)c(=O)n3C)cc1`, the Potency is 20.6 µM (active).

Take `Cc1ccccc1C1CC(c2cccs2)=NN1S(C)(=O)=O` (stereo not given): the “activity change, negative = growth inhibition” value is -7.12% (inactive).

(Values after PubChem BioAssay AID686978 (National Center for Advancing Translational Sciences (NCATS), 2013).)
